Our source for the Potency values is PubChem BioAssay (NCATS).

Records with an inconclusive call do not appear. Entries that show only a call come without a potency. Activity calls are given as the source filed them. Calls follow the shape of the dose curve; as a rule, active = well fitted inhibition curve with a large enough effect; inconclusive = small, poorly fitted or top-dose-only effect; inactive = flat fitted curve, though single readings scatter.

The subject of this assay is MCC-13. As to the kind of experiment: qHTS assay to identify novel small-molecules to repurpose for Merkel cell carcinoma treatment (AID 1296009). Also: nearly all actives have a fitted effect of over 60% in size. The following applies: MCC and control cell lines, CellTiter-Glo viability, 72 h; series mostly up to 46 µM. In short, it runs like this:
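72 hr, 37 degree celsius; NPC 8-pt / MIPE 11-pt dose response; compound pinned in DMSO; CellTiter-Glo, 10 min RT, luminescence; normalized to no-cell and DMSO controls.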
A general note: qHTS replaces the single test concentration by a dilution series.
Regarding `C#Cc1ccc(-c2ccccc2F)cc1`, the Potency entry is “inactive”.
Take `Cn1c(=O)c2c(ncn2CC(=O)O)n(C)c1=O`: the Potency entry is “inactive”.
Take `CC(=O)N1CCN(c2ccc(O)cc2)CC1`: the Potency entry is “inactive”.
For `Cc1cc(=O)oc2cc(O[C@@H]3SC[C@@H](O)[C@H](O)[C@H]3O)ccc12`, the Potency entry is “inactive”.
As for `CC(=O)N(CC(O)CO)c1c(I)c(C(=O)NCCO)c(I)c(C(=O)NCC(O)CO)c1I` (centres undefined), the Potency result is “inactive”.
As to `O=C(OCC(COC(=O)c1cccnc1)(COC(=O)c1cccnc1)COC(=O)c1cccnc1)c1cccnc1`, the Potency result was “inactive”.
For the compound `CN(C)CCN(Cc1ccsc1)c1ccccn1`, the Potency result is “inactive”.
In the case of `C#CC(C)(CC)OC(=O)c1ccccc1C(=O)O` (centres undefined), the Potency result is “inactive”.
The result for `COC(=O)c1cc(Cl)c(NC(C)=O)cc1OC` reads “inactive”.
In the case of `CCOC(=O)CN1CCCC1=O`, the Potency result is “inactive”.
Consider `COc1ccccc1OCC1CNC(=O)O1` (centres undefined), for which the Potency entry was “inactive”.
Turning to `C[C@]12CCC(=O)C=C1CC[C@@H]1[C@@H]2[C@@H](O)C[C@@]2(C)[C@H]1CC[C@]2(O)C(=O)COC(=O)CCC(=O)O`, the Potency entry is “inactive”.
Regarding `OCCOCCN1CCN(C(c2ccccc2)c2ccc(Cl)cc2)CC1` (centres undefined), the Potency entry was “inactive”.
Regarding `CCCCOC(=O)CCCCCCCCC(=O)OCCCC`, the Potency result was “inactive”.
Regarding `CCCCCC1Nc2cc(C(F)(F)F)c(S(N)(=O)=O)cc2S(=O)(=O)N1` (centres undefined), the Potency result was “inactive”.
As to `CN1CCC(=C2c3ccccc3CCc3cccnc32)CC1`, the Potency result was “inactive”.
For the compound `CSCC[C@H](NC(=O)[C@H](Cc1c[nH]c2ccccc12)NC(=O)CCNC(=O)OC(C)(C)C)C(=O)N[C@@H](CC(=O)O)C(=O)N[C@@H](Cc1ccccc1)C(N)=O`, the Potency result was “inactive”.
The result for `CCCc1c2oc(C(=O)O)cc(=O)c2cc2c(=O)cc(C(=O)O)n(CC)c12` reads “inactive”; that for `CCC(=O)Oc1ccc2c(c1)CC[C@@H]1[C@@H]2CC[C@@]2(C)[C@H]1C[C@@H](OC(=O)CC)[C@@H]2OC(=O)CC`, “inactive”; that for `CCC(CN)=C(c1ccccc1)c1ccccc1`, “inactive”.
In the case of `COc1ccc2nc(SCc3ncc(C)c(OC)c3C)[nH]c2c1` it was “inactive”; in that of `N#CC1(c2ccc(F)cc2)CCC(=O)CC1`, “inactive”; in that of `Cc1cc(CCCOc2c(C)cc(-c3noc(C(F)(F)F)n3)cc2C)on1`, “inactive”.
With `NS(=O)(=O)c1cc(C(=O)NN2C[C@H]3[C@H]4CCC(C4)[C@H]3C2)ccc1Cl`, the Potency entry is “inactive”.
With `O=C(CCCl)NCc1ccccc1`, the Potency entry is “inactive”.
Take `CCCCC(O)/C=C(C)/C=C/C=C/C(=O)N1CCCC1=O` (centres undefined): the Potency result was “inactive”.
Regarding `CC(C)(C)NCC(O)COc1ccccc1OCC1CCCO1` (centres undefined), the Potency result is “inactive”.
Turning to `Clc1ccc2c(c1)Nc1ccccc1S2`, the Potency entry was “inactive”.
On to `O=c1[nH]c2ccccc2c(=O)n1CCCl`, for which the Potency entry was “inactive”.
For the compound `CCNC(=O)NCCCOc1cccc(CN2CCCCC2)c1`, the Potency entry is “inactive”.
The result for `O=C1CC2(CCCC2)CC(=O)N1` reads “inactive”.
The result for `CCCc1ncc(C(=O)O)s1` reads “inactive”.
For the compound `CCOC(=O)c1ccc(NC(=O)CN2CCCCC2)cc1`, the Potency entry was “inactive”.
As to `CCCCN(CCCC)C(C(N)=O)c1ccc(OC)cc1` (centres undefined), the Potency result is “inactive”.
In the case of `Cc1coc2ccccc2c1=O` it was “inactive”; in that of `COC(=O)c1cc(S(N)(=O)=O)ccc1OC`, “inactive”.
Consider `CC(=O)Nc1ccc(S(=O)(=O)Nc2cc(C)on2)cc1`, for which the Potency entry is “inactive”.
`CCn1ccc(NS(=O)(=O)c2ccc(N)cc2)nc1=O`: the Potency result was “inactive”.
The result for `OCCCc1ccccc1` reads “inactive”.
